Experimental findings from ChEMBL document CHEMBL3988442, “University of Dundee, Small-Polar-MMV Screening Library” (2021) are described below.

The campaign covered roughly 69,000 compounds. About 420 (0.61%) showed an effect of 50% or more. For the sample, strong results were picked, then their nearest neighbours and some compounds at random.

The target in the test is T1, Histidine--tRNA ligase (Leishmania infantum) (UniProt A4I591).
T1 sequence (whole entry): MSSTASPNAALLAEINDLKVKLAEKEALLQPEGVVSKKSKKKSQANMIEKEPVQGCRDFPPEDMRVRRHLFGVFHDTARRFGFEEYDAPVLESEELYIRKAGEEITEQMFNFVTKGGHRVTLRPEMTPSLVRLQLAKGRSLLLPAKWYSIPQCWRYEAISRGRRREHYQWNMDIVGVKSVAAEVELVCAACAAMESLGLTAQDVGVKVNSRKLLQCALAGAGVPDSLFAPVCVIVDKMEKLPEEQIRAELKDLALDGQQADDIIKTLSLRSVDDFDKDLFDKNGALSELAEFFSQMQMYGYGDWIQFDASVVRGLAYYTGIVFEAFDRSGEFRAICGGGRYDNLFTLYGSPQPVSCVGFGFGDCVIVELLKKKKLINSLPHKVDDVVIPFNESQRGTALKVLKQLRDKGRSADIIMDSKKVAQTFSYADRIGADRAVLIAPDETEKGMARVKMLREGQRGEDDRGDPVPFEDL
Description: Leishmania infantum Histidine tRNA synthetase (LdHisRS). The class given is functional. Details: scale not given: in the data most compounds retested in dose-response had high values. To be noted: 30 µM.
`Cc1nc[nH]c1CNC1CC(=O)N(CCc2cccc(Cl)c2)C1` (stereo unspecified): the Percent Effect came to 7.45%.

For the compound `CC(C)n1nc2c(cc1=O)CN(c1nc3ccccc3s1)CC2`, the Percent Effect amounted to 18.2%. With `CCO[C@@H]1C[C@H]2CN(S(=O)(=O)c3cccs3)CCN2C1`, the Percent Effect is 7.89%. For `CC(C)C(=O)N1CC[C@H]2N(C)CC[C@@]2(C(=O)Nc2ccccc2)CC1`, the Percent Effect worked out at 2.7%. Take `Cn1cccc1C(=O)N[C@@H]1CN(Cc2ccsc2)[C@@H]2COC[C@@H]21`: the Percent Effect is 20%. On to `Cc1ccc(CN2C[C@@H]3COC[C@@H](CC(=O)N4CCOCC4)[C@@H]3C2)s1`, for which the Percent Effect came out at 20.5%.

As to `CCN1c2ccc(-c3cncn3CCCn3ccnc3C)cc2CC1C` (stereo unspecified), the Percent Effect stood at 48.3%.

For `O=c1[nH]c2cc3c(cc2cc1CN1CCCC1c1ccccn1)CCC3` (stereo unspecified), the Percent Effect was found to be 43.4%. Regarding `c1cncc(NCCNC2CCSC2)c1` (stereo unspecified), the Percent Effect came out at 62.9%. As for `c1ccc2sc(N3CCCN(c4ncnc5c4CCNC5)CC3)nc2c1`, the Percent Effect was 57.1%. The figure for `O=C1[C@H]2CN(S(=O)(=O)C3CC3)C[C@H]2CN1Cc1cccnc1` is 2.74%.

As for `COc1ccc(CNC(=O)Nc2ccc(CN3CCOC3=O)cc2)cc1`, the Percent Effect stood at 15.2%. For `COc1ccc(C)cc1CN1CCC(c2cc3ncccc3cn2)CC1`, the Percent Effect turned out to be 60.6%.

Turning to `Cc1nc(-c2cc(F)c3c(c2)CC(CN)O3)c[nH]1` (stereo unspecified), the Percent Effect is 26.2%. In the case of `CCCc1ccc(CN2CCC3(CC2)CNC(=O)C3)o1`, the Percent Effect was 11.7%.

With `COCc1nc2cc(NCc3sc(C)nc3C)ccc2o1`, the Percent Effect amounted to 79.5%. Regarding `O=C1CC(c2cccc(Cl)c2)c2snc(C(=O)O)c2N1` (stereo unspecified), the Percent Effect was found to be 1.72%. As for `CN(C)C(=O)CN1CC[C@H]2CN(S(C)(=O)=O)C[C@@H]2C1=O`, the Percent Effect worked out at 15.5%. Consider `CCn1nnc2c1C(COCC(=O)N(C)C)CN(Cc1ccco1)C2` (stereo unspecified), for which the Percent Effect came to 50.9%. Consider `COc1ccc(CN2CCO[C@@H]3C[C@@H](C(=O)NC(C)C)C[C@H]32)cc1`, for which the Percent Effect was 25%.

As to `CC(=O)N1CCO[C@@H]2CN(S(=O)(=O)c3cccs3)CC[C@@H]2C1`, the Percent Effect was 5.66%. Turning to `COc1cc(C#N)ccc1OC12CCCN(CC1)C2` (stereo unspecified), the Percent Effect turned out to be 23.1%. With `CC(C)CCC(=O)Nc1ccc2oc(=O)n(CCN(C)C)c2c1`, the Percent Effect came to 27.7%. The figure for `Cc1nc(C)n(CC2CCCN2Cc2nc(C)c3ccccc3n2)n1` (stereo unspecified) is 56.5%; for `Fc1cnc(N2C[C@@H]3C[C@@H](c4nc(C5CC5)cs4)O[C@@H]3C2)nc1` it is 7.55%; for `Cc1nc(CN(C)C2CCN(Cc3nc4ccccc4n3C)C2)no1` (stereo unspecified) it is 10.3%. For the compound `O=C(N[C@@H]1CN(c2ncccn2)C[C@@H]2CCCO[C@@H]21)c1ccnnc1`, the Percent Effect came to 22.9%. Regarding `Cc1ccc(-c2nnc(CN3CCc4nn(C)c(=O)cc4C3)o2)cc1`, the Percent Effect stood at 106%. `CC(C)CN1C[C@@H]2OCC(=O)N(Cc3nccn3C)[C@@H]2C1`: the Percent Effect is 23%. For `CC(=O)N1CC[C@H]2CC(=O)N(CCc3c[nH]cn3)CC[C@H]2C1`, the Percent Effect was 9.46%. On to `Cc1ccc(N2CC[C@@H]3O[C@@H](c4ccncn4)C[C@H]3C2)nn1`, for which the Percent Effect came to 16.2%.

For `Cc1nc(CNCc2cccc(OC34CCCN(CC3)C4)c2)n[nH]1` (stereo unspecified), the Percent Effect stood at 24.7%. Take `CNC(=O)[C@H]1C[C@@H]2CN(S(=O)(=O)c3cccc(F)c3)C[C@@H]2N1C`: the Percent Effect turned out to be 28.6%. Regarding `CCc1cc(N2CCS(=O)(=O)CC2)n2nc(C)c(C)c2n1`, the Percent Effect worked out at 13.3%. Regarding `O=C1CC(c2cccnc2)c2c(c(C(=O)O)cn2-c2ccc(Cl)cc2)N1` (stereo unspecified), the Percent Effect was found to be 27.2%. As for `Cc1nc(CN2CC[C@H]3[C@H]2CCN3c2nncs2)cs1`, the Percent Effect was determined as 17.5%.

Turning to `CCC1CN(CC(=O)NCCN2CCCCCC2)c2ccccc2S1` (stereo unspecified), the Percent Effect was determined as 51.1%. Consider `Cn1ncc2c1NC(=O)CC2c1ccccc1Cl` (stereo unspecified), for which the Percent Effect was 14.3%.

As to `COc1ccc(C)cc1CN1CCn2cccc2C1C` (stereo unspecified), the Percent Effect came to 42%. Take `CCn1cc(C(=O)Nc2cc(C(=O)OC)ccc2C(=O)OC)cn1`: the Percent Effect stood at 10.3%. The figure for `CCCn1nc2c(cc1=O)CN(Cc1nc(-c3ccco3)no1)CC2` is 5.5%; for `CN(C)C(=O)N1C[C@@H]2CC[C@H](C1)N(Cc1nnc(-c3ccco3)o1)C2` it is -9.89%; for `CCN(CCN(C)C)c1nc(CCN)nc2sc(C)c(C)c12` it is 54%. Take `CCCC(O)CNc1cncc(Br)c1` (stereo unspecified): the Percent Effect is 95.9%. As for `Cc1cnccc1-c1cnn(CCNC(=O)c2ccncc2)c1C1CC1`, the Percent Effect worked out at -1.42%. Take `CCS(=O)(=O)NC[C@]12COC[C@H]1CN(CCc1ccccc1)C2`: the Percent Effect turned out to be 2.63%. Consider `CS(=O)(=O)NCC1CCCN(C(=O)Nc2cccc3ccccc23)C1` (stereo unspecified), for which the Percent Effect is 33%. In the case of `CN(C)C[C@H]1OC[C@@H]2CN(C(=O)NCc3cccc(F)c3)CC[C@@H]21`, the Percent Effect came to 0%. With `Cc1noc([C@H]2C[C@H]3OCC[C@H]3N(C3CCC3)C2)n1`, the Percent Effect is -1.06%.

For the compound `O=C(Cc1ccco1)N1C[C@H]2CCC[C@@]2(COCC2CC2)C1`, the Percent Effect is 20%. Consider `CC1=N[C@@]2(CC[C@@H]3CN(CC(=O)N(C)C)C[C@@H]32)C(=O)N1CC1CC1`, for which the Percent Effect turned out to be 23.1%. In the case of `Cn1cccc(NC(=O)NCCOCc2ccccc2)c1=O`, the Percent Effect worked out at 22%. With `O=C(Nc1cccnc1)[C@H]1C[C@@H]2CN(Cc3ccc(F)cc3)C[C@H]1O2`, the Percent Effect was determined as 10%. In the case of `N#Cc1ccsc1N1CCC(Sc2ncc[nH]2)C1=O` (stereo unspecified), the Percent Effect amounted to 20.4%.

Turning to `Cc1sc2nc(CCN)nc(N(CCN(C)C)CC3CCCO3)c2c1C` (stereo unspecified), the Percent Effect was determined as 4.42%. Regarding `c1cnc(N2CCO[C@H]3[C@H](OCc4cccnc4)CC[C@@H]32)nc1`, the Percent Effect is -9.73%.
